According to PubChem BioAssay (NCATS):
Results filed as inconclusive are left out. Entries that show only a call come without a potency. Unmarked numbers belong to inactive results. Calls of active or inactive are those of the source. Calls follow the shape of the dose curve; as a rule, active = well fitted cell-killing curve with a large enough effect; inconclusive = small, poorly fitted or top-dose-only effect, or effect the other way; inactive = flat fitted curve, though single readings scatter.

Tests used:
Assay in all cases: Primary qHTS to identify gynecologic anti-cancer compounds using libraries of approved drugs and bioactive compounds (AID 1345084); also: nearly all actives have a fitted effect of over 55% in size
Es-2 = conditions: Gynecologic cancer cell panel viability, ATPlite luminescence, 48 h; series mostly up to 57.5 µM
How it was run: (§1)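 Cytotoxicity screen measuring ATP content by luciferase luminescence. Each compound is applied at five concentrations for 48 h at 37 C with 5% CO2.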

HeLa = conditions: Gynecologic cancer cell panel viability, ATPlite luminescence, 48 h; series mostly up to 57.5 µM
How it was run: as §1

Hek293T = conditions: Gynecologic cancer cell panel viability, ATPlite luminescence, 48 h, control line for the selectivity index; series mostly up to 57.5 µM
How it was run: as §1

JEG-3 = conditions: Gynecologic cancer cell panel viability, ATPlite luminescence, 48 h; series mostly up to 57.5 µM
How it was run: as §1

OV90 = conditions: Gynecologic cancer cell panel viability, ATPlite luminescence, 48 h; series mostly up to 57.5 µM
How it was run: as §1

PA-1 = conditions: Gynecologic cancer cell panel viability, ATPlite luminescence, 48 h; series mostly up to 57.5 µM
How it was run: as §1

SKOV3 = conditions: Gynecologic cancer cell panel viability, ATPlite luminescence, 48 h; series mostly up to 57.5 µM
How it was run: as §1

Tov-21-G = conditions: Gynecologic cancer cell panel viability, ATPlite luminescence, 48 h; series mostly up to 57.5 µM
How it was run: as §1

Tov112D = conditions: Gynecologic cancer cell panel viability, ATPlite luminescence, 48 h; series mostly up to 57.5 µM
How it was run: as §1
Potency is read from the fitted curve at half-maximal effect.

| Compound | Potency (Es-2) | Potency (HeLa) | Potency (Hek293T) | Potency (JEG-3) | Potency (OV90) | Potency (PA-1) | Potency (SKOV3) | Potency (Tov-21-G) | Potency (Tov112D) | activity change, negative = cytotoxicity (Es-2) | activity change, negative = cytotoxicity (HeLa) | activity change, negative = cytotoxicity (Hek293T) | activity change, negative = cytotoxicity (JEG-3) | activity change, negative = cytotoxicity (OV90) | activity change, negative = cytotoxicity (PA-1) | activity change, negative = cytotoxicity (SKOV3) | activity change, negative = cytotoxicity (Tov-21-G) | activity change, negative = cytotoxicity (Tov112D) |
| --- | --- | --- | --- | --- | --- | --- | --- | --- | --- | --- | --- | --- | --- | --- | --- | --- | --- | --- |
| NS(=O)(=O)NCCNc1nonc1C(=Nc1ccc(F)c(Br)c1)NO | inactive | inactive | inactive | inactive | inactive | inactive | inactive | inactive | inactive |  |  |  |  |  |  |  |  |  |
| CNC(=O)Nc1ccc(OC)c(NC(=O)NC(=O)c2cc(F)c(F)cc2Cl)c1 | inactive | inactive | inactive | inactive | inactive | inactive | inactive | inactive | inactive |  |  |  |  |  |  |  |  |  |
| CC1(C)CC2C3=CCC4C5(C)CCC(OC6OC(CO)C(O)C(OC7OC(CO)C(O)C(OC8OC(CO)C(O)C(OC9OC(COC%10OC(CO)C(O)C(O)C%10O)C(O)C(O)C9O)C8O)C7O)C6O)C(C)(C)C5CCC4(C)C3(C)CCC2(C(=O)O)CC1O (configuration not stated) |  |  |  |  |  |  |  |  |  | 1.92% [at 6.55 µM] | -11.1% [at 6.55 µM] | -9.53% [at 6.55 µM] | 6.92% [at 6.55 µM] | 0.668% [at 6.55 µM] | 1.44% [at 6.55 µM] | 0% [at 6.55 µM] | -2.7% [at 6.55 µM] | 1.66% [at 6.55 µM] |
| CC1C(=O)CC2C3C(O)CC(C(=O)O)C12CC3(C)C (configuration not stated) | inactive | inactive | inactive | inactive | inactive | inactive | inactive | inactive | inactive |  |  |  |  |  |  |  |  |  |
| C=C(C)C(C)C1OC23CC4(CO2)C(CCC2C5(C)CCC(OC6OCC(O)C(OC7OC(CO)C(O)C(OC8OCC(O)C(O)C8O)C7O)C6OC6OC(CO)C(O)C6O)C(C)(C)C5CCC24C)C3C(C)(O)C1OC(C)=O (configuration not stated) |  |  |  |  |  |  |  |  |  | 0.0055% [at 11.6 µM] | 1.27% [at 11.6 µM] | 12% [at 11.6 µM] | -1.98% [at 11.6 µM] | -0.379% [at 11.6 µM] | -1.12% [at 11.6 µM] | 3.59% [at 11.6 µM] | 1.52% [at 11.6 µM] | 5.61% [at 11.6 µM] |
| C/C1=C\C[C@H](O[C@@H]2O[C@H](CO)[C@@H](O)[C@H](O)[C@H]2O)/C(C)=C/[C@H]2OC(=O)[C@H](C)[C@@H]2CC1 | inactive | inactive | inactive | inactive | inactive | inactive | inactive | inactive | inactive |  |  |  |  |  |  |  |  |  |
| CCOC(=O)[C@H](CCc1ccccc1)N[C@@H](C)C(=O)N1C2CCCCC2C[C@H]1C(=O)O (some centres not stated) | inactive | inactive | inactive | inactive | inactive | inactive | inactive | inactive | inactive |  |  |  |  |  |  |  |  |  |
| C=C1CC2C3(C)C(O)CC(=O)C(C)(C)C3C(OC(C)=O)C(OC(C)=O)C2(C)C2C(=O)OC(C)(C(=O)OC)C(=O)C12C (configuration not stated) | inactive | inactive | inactive | inactive | inactive | inactive | inactive | inactive | inactive |  |  |  |  |  |  |  |  |  |
| CC1CC(=O)C2=C(O1)OC1(C)CCC3C(C)(C)C=CC(=O)C3(C)C1C2 (configuration not stated) | inactive | inactive | inactive | inactive | inactive | inactive | inactive | inactive | inactive |  |  |  |  |  |  |  |  |  |
| CCOc1ccc(C(Nc2ccccn2)c2ccc3ccc(C)nc3c2O)cc1C (configuration not stated) | inactive | inactive | inactive | inactive | inactive | inactive | inactive | inactive | inactive |  |  |  |  |  |  |  |  |  |
| CC(c1c[nH]c2ccccc12)C(O)C(=O)O (configuration not stated) | inactive | inactive | inactive | inactive | inactive | inactive | inactive | inactive | inactive |  |  |  |  |  |  |  |  |  |
| CC(C)CC(=O)O[C@@H]1OC=C(CO[C@@H]2O[C@H](CO[C@@H]3O[C@H](CO)[C@@H](O)[C@H](O)[C@H]3O)[C@@H](O)[C@H](O)[C@H]2O)[C@H]2C[C@H](O)[C@@H](CO)[C@@H]12 | inactive | inactive | inactive | inactive | inactive | inactive | inactive | inactive | inactive |  |  |  |  |  |  |  |  |  |
| C=CC1(C)CC(O)C2(CCC3C(C)(C(=O)O)CCCC3(C)C2=O)C1 (configuration not stated) | inactive | inactive | inactive | inactive | inactive | inactive | inactive | inactive | inactive |  |  |  |  |  |  |  |  |  |
| CCC(CC)n1ccc2c(C(=O)NCc3c(C)cc(C)[nH]c3=O)cc(C#N)cc21 | inactive | inactive | inactive | inactive | inactive | inactive | inactive | inactive | inactive |  |  |  |  |  |  |  |  |  |
| O=C(COc1ccc(Cl)cc1)NC1CCC(NC(=O)COc2ccc(Cl)cc2)CC1 (configuration not stated) | inactive | inactive | inactive | inactive | inactive | inactive | inactive | inactive | inactive |  |  |  |  |  |  |  |  |  |
| C=CC(C)(O)CC/C=C(/C)C(=O)OC1C(OC2OCC(OC3OC(CO)C(O)C(O)C3O)C(OC3OCC(O)C(OC4OC(C)C(O)C(O)C4O)C3O)C2O)COC(OC(=O)C23CCC(C)(C)CC2C2=CCC4C5(C)CCC(OC6OC(CO)C(OC7OC(CO)C(O)C(OC8OCC(O)C(O)C8O)C7O)C(O)C6O)C(C)(C)C5CCC4(C)C2(C)CC3O)C1O (configuration not stated) |  |  |  |  |  |  |  |  |  | -0.338% [at 6.55 µM] | 1.37% [at 6.55 µM] | -23.4% [at 6.55 µM] | -0.642% [at 6.55 µM] | -1.5% [at 6.55 µM] | 6.35% [at 6.55 µM] | 24.3% [at 6.55 µM] | 1.46% [at 6.55 µM] | 0.487% [at 6.55 µM] |
| OCC1OC(Oc2cc(O)c3c(c2)OC(c2ccc(O)cc2)C(O)C3)C(O)C1O (configuration not stated) | inactive | inactive | inactive | inactive | inactive | inactive | inactive | inactive | inactive |  |  |  |  |  |  |  |  |  |
| COc1ccc(C2=CC(=O)OC2Cc2ccc(O)cc2)c(O)c1 (configuration not stated) | inactive | inactive | inactive | inactive | inactive | inactive | inactive | inactive | inactive |  |  |  |  |  |  |  |  |  |
| CC(=O)N[C@H]1[C@H](O[C@H]2CC[C@@]3(C)C(CC[C@]4(C)C3CC=C3C5CC(C)(C)CC[C@]5(C(=O)O)[C@H](O[C@@H]5O[C@H](CO)[C@@H](O)[C@H](O)[C@H]5O)C[C@]34C)C2(C)C)O[C@H](CO[C@@H]2OC[C@H](O)[C@H](O)[C@H]2O[C@@H]2OC[C@@H](O)[C@H](O)[C@H]2O)[C@@H](O)[C@@H]1O (some centres not stated) |  |  |  |  |  |  |  |  |  | -1.11% [at 11.6 µM] | 15.9% [at 11.6 µM] | -2.94% [at 11.6 µM] | -2.88% [at 11.6 µM] | -0.313% [at 11.6 µM] | -6.75% [at 11.6 µM] | 13% [at 11.6 µM] | 0.549% [at 11.6 µM] | 6.55% [at 11.6 µM] |
| Clc1ccc2c(c1)C1=NCCN1c1c(-c3noc(C4CC4)n3)ncn1-2 | inactive | 3.16 µM (active) | inactive | inactive | inactive | inactive | inactive | inactive | inactive |  |  |  |  |  |  |  |  |  |
| CC(=O)O[C@H]1[C@H](Oc2ccccc2COC(=O)C2(O)C=CCCC2=O)O[C@H](CO)[C@@H](O)[C@@H]1O (some centres not stated) | inactive | inactive | inactive | inactive | inactive | inactive | inactive | inactive | inactive |  |  |  |  |  |  |  |  |  |
| CC1(CO)CC[C@]2(C(=O)O[C@@H]3O[C@H](CO)[C@@H](O)[C@H](O)[C@H]3O)CC[C@]3(C)C(=CCC4[C@@]5(C)C[C@H](O)[C@H](O[C@@H]6OC[C@@H](O)[C@H](O)[C@H]6O)[C@@](C)(CO)C5CC[C@]43C)C2C1 (some centres not stated) |  |  |  |  |  |  |  |  |  | -0.538% [at 11.6 µM] | 1.08% [at 11.6 µM] | 6.32% [at 11.6 µM] | 16.2% [at 11.6 µM] | 9.02% [at 11.6 µM] | -3.32% [at 11.6 µM] | 2.79% [at 11.6 µM] | 4.01% [at 11.6 µM] | -0.665% [at 11.6 µM] |
| O=C(O[C@H]1[C@@H]2C=CO[C@@H](O[C@@H]3O[C@H](CO)[C@@H](O)[C@H](O)[C@H]3O)[C@@H]2[C@@]2(CO)O[C@@H]12)c1ccc(O)cc1 | inactive | inactive | inactive | inactive | inactive | inactive | inactive | inactive | inactive |  |  |  |  |  |  |  |  |  |
| C[C@]1(O)CC[C@@H]2C(C(=O)O)=CO[C@@H](O[C@@H]3O[C@H](COC(=O)c4ccc(O)cc4)[C@@H](O)[C@H](O)[C@H]3O)[C@@H]21 | inactive | inactive | inactive | inactive | inactive | inactive | inactive | inactive | inactive |  |  |  |  |  |  |  |  |  |
| COc1ccccc1CC(C(=O)O)N(C)C(=O)c1ccccc1 (configuration not stated) | inactive | inactive | inactive | inactive | inactive | inactive | inactive | inactive | inactive |  |  |  |  |  |  |  |  |  |
| CC(=O)NC(C(=O)OC1CCC(C)(C)C2CC=C3C(=O)OCC3(O)C12C)C(C)C (configuration not stated) | inactive | inactive | inactive | inactive | inactive | inactive | inactive | inactive | inactive |  |  |  |  |  |  |  |  |  |
| CCC(CCO[C@@H]1O[C@H](CO[C@H]2OC[C@](O)(CO)[C@H]2O)[C@@H](O)[C@H](O)[C@H]1O)C(C)(C)O (some centres not stated) | inactive | inactive | inactive | inactive | inactive | inactive | inactive | inactive | inactive |  |  |  |  |  |  |  |  |  |
| CC1(CCC(=O)O)C(=O)C=CC23CC4CC(OC4(C)C2O)C13 (configuration not stated) | inactive | inactive | inactive | inactive | inactive | inactive | inactive | inactive | inactive |  |  |  |  |  |  |  |  |  |
